From the supplement of paper PMC7184167 come the findings set out here.

Molecules are shown by their SMILES. Counter-ions that a name gives are not always drawn.

This experiment relates to replication-induced senescent mouse newborn dermal fibroblasts (NBF). In words: relative cell viability of senescent cells (fraction); higher = less killing of senescent cells. Particulars: 1 µM; 3 days. The method, then:
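Replication-induced senescent newborn mouse skin fibroblasts (NBFs) in 24-well plates were treated with a Selleck FDA-approved drug library at 1 µM for 3 days.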
`COc1cc2/c(=N/c3ccc(Br)cc3F)nc[nH]c2cc1OCC1CCN(C)CC1` [Vandetanib (ZD6474)]: the relative cell viability worked out at 0.464.
`COc1ccc(/C=C/C(=O)Nc2ccccc2C(=O)O)cc1OC` [Tranilast] returned a relative cell viability of 1.
For `CCCCCOC(=O)Nc1nc(=O)n([C@@H]2O[C@H](C)[C@@H](O)[C@H]2O)cc1F` [Capecitabine] the value was 0.891; for `Cc1cn([C@@H]2C[C@@H](O)[C@H](CO)O2)c(=O)[nH]c1=O` [Telbivudine], 1; for `C[N+]1(C)[C@@H]2C[C@@H](OC(=O)C(O)(c3cccs3)c3cccs3)C[C@H]1[C@@H]1O[C@@H]12` [Tiotropium Bromide hydrate], 1.07.
The same measure for `CC(C)(C)NC(=O)[C@H]1CC[C@H]2[C@@H]3CC[C@H]4NC(=O)C=C[C@]4(C)[C@H]3CC[C@]12C` [Finasteride]: 0.942.
The same measure for `COCCc1ccc(OCC(O)CNC(C)C)cc1` (stereo not given) [Metoprolol Tartrate]: 1.1; for `Cc1ccc(C(=O)N(CCCN)[C@@H](c2nc3cc(Cl)ccc3c(=O)n2Cc2ccccc2)C(C)C)cc1`: 1.13.
As for `Nc1nc(Cl)nc2c1ncn2[C@H]1C[C@H](O)[C@@H](CO)O1` [Cladribine], the relative cell viability was 0.924.
`CO[C@H]1C[C@@H]2CC[C@@H](C)[C@@](O)(O2)C(=O)C(=O)N2CCCC[C@H]2C(=O)O[C@H]([C@H](C)C[C@@H]2CC[C@@H](OCCO)[C@H](OC)C2)CC(=O)[C@H](C)/C=C(\C)[C@@H](O)[C@@H](OC)C(=O)[C@H](C)C[C@H](C)/C=C/C=C/C=C/1C` [Everolimus (RAD001)] displayed a relative cell viability of 0.765.
The same measure for `C#C[C@]1(O)CC[C@H]2[C@@H]3CCC4=CC(=O)CC[C@@H]4[C@H]3CC[C@@]21CC` [Levonorgestrel]: 0.996.
For `O=C(Nc1cccc2c(=O)cc(-c3nnn[nH]3)oc12)c1ccc(OCCCCc2ccccc2)cc1` [Pranlukast] the value was 1.01.
The same measure for `N#C[C@@H]1C[C@@H]2C[C@@H]2N1C(=O)[C@@H](N)C12CC3CC(CC(O)(C3)C1)C2` [Saxagliptin]: 0.999; for `CC(C)OC(=O)C(C(=O)OC(C)C)=C1SC=CS1` [Malotilate]: 1.04; for `CCN1CCN(C(=O)N[C@@H](C(=O)N[C@@H]2C(=O)N3C(C(=O)O)=C(CSc4nnnn4C)CS[C@H]23)c2ccc(O)cc2)C(=O)C1=O` [Cefoperazone]: 1.03.
As for `C[C@H]1[C@H](NC(=O)/C(=N\OC(C)(C)C(=O)O)c2csc(N)n2)C(=O)N1S(=O)(=O)O` [Aztreonam], the relative cell viability amounted to 1.06.
For `Cc1ccc(F)c(NC(=O)Nc2ccc(-c3cccc4[nH]nc(N)c34)cc2)c1` [Linifanib (ABT-869)] the value was 0.927.
The same measure for `Cn1c(=O)c2c(ncn2CC(O)CO)n(C)c1=O` (stereo not given) [Dyphylline]: 0.335.
The same measure for `NC(=O)N1c2ccccc2C=Cc2ccccc21` [Carbamazepine]: 0.859.
With `Cn1c(=O)c2[nH]cnc2n(C)c1=O` [Aminophylline], the relative cell viability is 0.98.
The same measure for `Nc1ncn([C@H]2C[C@H](O)[C@@H](CO)O2)c(=O)n1` [Decitabine]: 0.211.
For the molecule `Cc1ccc(C(=O)Nc2ccc(CN3CCN(C)CC3)c(C(F)(F)F)c2)cc1C#Cc1cnc2cccnn12`, the relative cell viability was 0.964.
For `Cc1cnc(C(=O)NCCc2ccc(S(=O)(=O)NC(=O)NC3CCCCC3)cc2)cn1` [Glipizide] the value was 0.23.
The same measure for `CN(C)c1cc(NC(=O)CNC(C)(C)C)c(O)c2c1CC1CC3C(N(C)C)C(=O)C(C(N)=O)=C(O)C3(O)C(=O)C1=C2O` (stereo not given) [Tigecycline]: 0.694; for `COc1cc2nccc(Oc3ccc(NC(=O)Nc4cc(C)on4)c(Cl)c3)c2cc1OC` [Tivozanib (AV-951)]: 1.04.
For `CC(=O)O[C@H]1C[C@@H]2CC[C@@H]3[C@H](CC[C@@]4(C)[C@H]3C[C@H]([N+]3(C)CCCCC3)[C@@H]4OC(C)=O)[C@@]2(C)C[C@@H]1N1CCCCC1` [Vecuronium Bromide] the value was 1.08; for `C[C@H](N[C@@H](CCc1ccccc1)C(=O)O)C(=O)N1CCC[C@H]1C(=O)O` [Enalaprilat Dihydrate], 0.862; for `Cn1cc(CNCC2CCN(c3ncc(C(=O)NO)cn3)CC2)c2ccccc21`, 0.757.
For the molecule `NS(=O)(=O)c1cc2c(cc1Cl)NCNS2(=O)=O` [Hydrochlorothiazide], the relative cell viability was 1.07.
For `COc1cc2nccc(Oc3ccc(NC(=O)C4(C(=O)Nc5ccc(F)cc5)CC4)cc3)c2cc1OC` the value was 0.453.
Consider `CCOC(=O)C1=C(C)NC(C)=C(C(=O)OC)C1c1cccc(Cl)c1Cl` (stereo not given) [Felodipine], for which the relative cell viability worked out at 1.
For `CS(=O)(=O)c1ccc(C(=O)Nc2ccc(Cl)c(-c3ccccn3)c2)c(Cl)c1` [Vismodegib (GDC-0449)] the value was 0.521; for `COCC[n+]1c2c(n(Cc3cnccn3)c1C)C(=O)c1ccccc1C2=O` [YM155 (Sepantronium Bromide)], 0.187.
For `CCC(=O)OCC(=O)[C@@]1(OC(=O)CC)[C@@H](C)C[C@H]2[C@@H]3CCC4=CC(=O)C=C[C@]4(C)[C@@]3(F)[C@@H](O)C[C@@]21C` [Betamethasone Dipropionate] the value was 0.902; for `CC(C(=O)O)c1cccc(C(=O)c2ccccc2)c1` (stereo not given) [Ketoprofen], 0.757; for `CNC(=O)c1ccc2cc([C@@]3(O)CCn4cncc43)ccc2c1` [TAK-700 (Orteronel)], 0.282.
For `CCOC(=O)c1ccc(C#Cc2ccc3c(c2)C(C)(C)CCS3)nc1` [Tazarotene] the value was 1.23; for `CC[C@H]1OC(=O)[C@H](C)[C@@H](O[C@H]2C[C@@](C)(OC)[C@@H](O)[C@H](C)O2)[C@H](C)[C@@H](O[C@@H]2O[C@H](C)C[C@H](N(C)C)[C@H]2O)[C@](C)(O)C[C@@H](C)C(=O)[C@H](C)[C@@H](O)[C@]1(C)O` [Erythromycin], 0.796.
Molecule `CN(CCOc1ccc(NS(C)(=O)=O)cc1)CCc1ccc(NS(C)(=O)=O)cc1` [Dofetilide] gave a relative cell viability of 1.02.
For `C[C@H]1C[C@@H]2[C@H]([C@@H](O)C[C@@]3(C)[C@H]2CC[C@]3(O)C(=O)CO)[C@@]2(C)C=CC(=O)C=C12` [Methylprednisolone] the value was 1.09.
